Hit rate of the full screen: of about 5,500 compounds, about 2,000 (36%) were called active. Not shown: some 18% with an inconclusive outcome. This is one part of the list. A number with no mark means an inactive call. Rule as the data show it: active = normalized growth mostly below about 0.91 (no sharp cut-off); inconclusive = no clear call, values can overlap the other calls; inactive = mostly above about 0.92.
Assay: chemical genetic growth profiling, strain panel (AID 1159580);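 also: tested at 20 µM; growth read once vehicle control cultures reached saturation at 30 °C; 1 = growth at the plate median or of vehicle wells; lower values mean less growth of the strain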
Settings: S. cerevisiae deletion strains, growth OD

COc1ccc2cc3[n+](cc2c1OC)CCc1cc2c(cc1-3)OCO2
normalized growth (locus YJR075W, strain HOC1, active compounds read low): 0.394 (active) | normalized growth (locus YKL009W, strain mrt4, active compounds read low): 0.922 | normalized growth (locus YKL068W, active compounds read low): 1 | normalized growth (locus YKL085W, strain MDH1 (second series), active compounds read low): 0.996 | normalized growth (locus YKL085W, strain MDH1, active compounds read low): 0.996 | normalized growth (locus YKL160W, strain elf1, active compounds read low): 0.985 | normalized growth (locus YKL190W, strain CNB1, active compounds read low): 0.293 (active) | normalized growth (locus YKR001C, strain vps1, active compounds read low): 0.338 (active) | normalized growth (locus YKR026C, strain gcn3, active compounds read low): 0.994 | normalized growth (locus YKR091W, strain srl3, active compounds read low): 0.985 | normalized growth (locus YLL001W, strain dnm1, active compounds read low): 0.99 | normalized growth (locus YLL026W, active compounds read low): 1.02 | normalized growth (locus YLL041C, strain sdh2, active compounds read low): 0.989 | normalized growth (locus YLR027C, strain aat2, active compounds read low): 0.972 | normalized growth (locus YLR039C, strain RIC1, active compounds read low): 0.904 | normalized growth (locus YLR058C, strain SHM2, active compounds read low): 0.409 (active) | normalized growth (locus YLR102C, strain apc9, active compounds read low): 0.702 (active) | normalized growth (locus YLR113W, strain HOG1, active compounds read low): 0.83 (active) | normalized growth (locus YLR221C, strain rsa3, active compounds read low): 1 | normalized growth (locus YLR258W, strain gsy2, active compounds read low): 0.99 | normalized growth (locus YLR262C, strain YPT6 (second series), active compounds read low): 1.04 | normalized growth (locus YLR262C, strain YPT6, active compounds read low): 0.82 | normalized growth (locus YLR268W, strain sec22, active compounds read low): 0.409 (active) | normalized growth (locus YLR320W, strain mms22, active compounds read low): 0.993 | normalized growth (locus YLR330W, strain CHS5, active compounds read low): 0.711 (active) | normalized growth (locus YLR342W, strain FKS1 (second series), active compounds read low): 0.373 (active) | normalized growth (locus YLR342W, strain FKS1, active compounds read low): 0.979 | normalized growth (locus YLR357W, strain rsc2, active compounds read low): 0.948 | normalized growth (locus YLR370C, strain arc18, active compounds read low): 0.99 | normalized growth (locus YLR371W, strain rom2, active compounds read low): 0.8 (active) | normalized growth (locus YLR384C, strain iki3, active compounds read low): 0.975 | normalized growth (locus YLR418C, strain cdc73, active compounds read low): 0.478 (active) | normalized growth (locus YML016C, strain PPZ1, active compounds read low): 0.413 (active) | normalized growth (locus YML032C, strain rad52, active compounds read low): 0.459 (active) | normalized growth (locus YML120C, strain ndi1, active compounds read low): 0.996 | normalized growth (locus YML124C, strain tub3, active compounds read low): 0.652 (active) | normalized growth (locus YMR058W, strain fet3, active compounds read low): 0.985 | normalized growth (locus YMR078C, strain ctf18, active compounds read low): 0.912 | normalized growth (locus YMR125W, strain sto1, active compounds read low): 0.981 | normalized growth (locus YMR129W, active compounds read low): 0.991 | normalized growth (locus YMR205C, strain PFK2, active compounds read low): 0.967 | normalized growth (locus YMR223W, strain ubp8, active compounds read low): 0.393 (active) | normalized growth (locus YMR231W, strain pep5, active compounds read low): 0.995 | normalized growth (locus YMR263W, strain SAP30, active compounds read low): 0.55 (active) | normalized growth (locus YMR307W, strain GAS1, active compounds read low): 0.986 | normalized growth (locus YNL067W, strain RPL9B, active compounds read low): 0.319 (active)

Reference: PubChem BioAssay AID1159580 (chemical genetic matrix, 2015)
